# Active and inactive are the calls of the source. Rule for the calls: active = hit-call score of the fitted dose curve at least 0.9, where 1 is the maximum; inactive = score below 0.9.
# Legend:
# [1] = ATG_GRE_CIS: Attagene CIS-FACTORIAL HepG2 Assay for human Glucocorticoid Response Elements (GRE) (AID 2282947); conditions: HepG2 GRE cis-reporter, Attagene multiplex mRNA; actives raise or lower the signal
# Summary of the method: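 Fluorescence intensity of reporter-specific cDNA fragments, separated by capillary electrophoresis, provides the signal. Constructs carry cis-regulating promoters in transiently transfected HepG2 liver cells; 24 h incubation; fitting is bidirectional against DMSO.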
# [2] = ATG_ISRE_CIS: Attagene CIS-FACTORIAL HepG2 Assay for human Interferon Regulatory Factor 1 (IRF1) binding to an Interferon-Stimulated Response Element (ISRE) (AID 2282948); conditions: HepG2 ISRE cis-reporter (Attagene), mRNA transcription readout; actives raise or lower the signal
# Summary of the method: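 Signal reflects induction or loss of ISRE-linked reporter mRNA in transiently transfected HepG2 cells after a 24 h treatment, detected by fluorescent RT-PCR fragments on capillary electrophoresis and normalised to DMSO.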
# [3] = ATG_M_32_CIS: Attagene CIS-FACTORIAL HepG2 Assay for M32 Transcription Factor (Internal Marker) (AID 2282949); conditions: HepG2 Attagene cis-factorial M32 reporter, mRNA; actives raise or lower the signal;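 note: background control marker of the multiplexed CIS panel rather than a real target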
# Summary of the method: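 HepG2 transfectants (cis-regulated reporter transcription units) dosed 24 h. Reporter mRNA by RT-PCR plus CE, analysed as gain or loss relative to DMSO.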
# [4] = ATG_M_06_CIS: Attagene CIS-FACTORIAL HepG2 Assay for M06 Transcription Factor (Internal Marker) (AID 2282950); conditions: HepG2 Attagene CIS-FACTORIAL M06 internal marker reporter; actives raise or lower the signal
# Summary of the method: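 HepG2 cells transiently transfected with cis-regulated multiple reporter transcription units were exposed to chemical for 24 h; reporter mRNA was quantified by RT-PCR, 6-FAM primer labelling, HpaI digestion and capillary electrophoresis, fitted bidirectionally against DMSO.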
# [5] = target: Hypoxia-inducible factor 1-alpha (Homo sapiens) (UniProt Q16665); test: ATG_HIF1a_CIS: Attagene CIS-FACTORIAL HepG2 Assay for human Hypoxia Inducible Factor 1 (HIF1A) (AID 2282951); conditions: HepG2 Attagene cis-factorial HIF1a reporter transcription; actives raise or lower the signal
# Summary of the method: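 In this multiplexed cell assay, HepG2 cells bearing transfected cis reporters are dosed for 24 h and reporter mRNA is read by RT-PCR plus capillary electrophoresis; signal increases and decreases are both scored against DMSO.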
# [6] = target: Hepatocyte nuclear factor 6 (Homo sapiens) (UniProt Q9UBC0); test: ATG_HNF6_CIS: Attagene CIS-FACTORIAL HepG2 Assay for human Hepatocyte Nuclear Factor 6 (HNF6) (AID 2282952); conditions: HepG2 Attagene cis-factorial HNF6 reporter transcription; actives raise or lower the signal
# Summary of the method: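 First, HepG2 cells were transfected with the multiplexed cis reporter library and dosed with chemical for 24 h. Next, RNA was reverse-transcribed, PCR-amplified and fluorescently labelled. Finally, HpaI-digested fragments were read by capillary electrophoresis.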
# [7] = target: Heat shock factor protein 1 (Homo sapiens) (UniProt Q00613); test: ATG_HSE_CIS: Attagene CIS-FACTORIAL HepG2 Assay for human Heat Shock Transcription Factor 1 (HSE) (AID 2282953); conditions: HepG2 HSE cis-reporter, Attagene RNA transcription; actives raise or lower the signal
# Summary of the method: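 HepG2 cells transiently transfected with multiple reporter transcription units under cis-regulatory promoter control, measuring endogenous transcription factor activity. After 24 h chemical exposure, reporter mRNA quantified by RT-PCR, fluorescent labelling, HpaI digestion and capillary electrophoresis; bidirectional fit versus DMSO.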
# [8] = ATG_MRE_CIS: Attagene CIS-FACTORIAL HepG2 Assay for human Metal Responsive Element (MRE) (AID 2282954); conditions: HepG2 MRE cis-reporter transcription, Attagene multiplex; actives raise or lower the signal
# Summary of the method: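 Measured here is mRNA induction from an MRE cis-element reporter in HepG2 after 24 h, quantified by fluorescence of labelled RT-PCR products on capillary electrophoresis; gain- and loss-of-signal fits use DMSO as baseline.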
# [9] = target: Bile acid receptor (Homo sapiens) (UniProt Q96RI1); test: ATG_IR1_CIS: Attagene CIS-FACTORIAL HepG2 Assay for human Nuclear Receptor Subfamily 1 Group H Member 4 (NR1H4), IR1 submotif (AID 2282946); conditions: IR1 reporter transcription, actives raise or lower the signal
# Summary of the method: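 Fluorescence of capillary-separated, HpaI-digested RT-PCR reporter products gave IR1-element mRNA induction in HepG2 cells 24 h after dosing. Endogenous transcription factors drove the cis-regulated reporters; activity was fitted bidirectionally against DMSO.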
# [10] = ATG_PBREM_CIS: Attagene CIS-FACTORIAL HepG2 Assay for human Phenobarbital-responsive Enhancer Module (PBREM) (AID 2282955); conditions: HepG2 PBREM cis-reporter, Attagene multiplexed transcription; actives raise or lower the signal
# Summary of the method: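 After a 24 h incubation with test chemical, transfected HepG2 cells yield total RNA; reporter-specific RT-PCR products are fluorescently labelled, HpaI-digested and resolved by capillary electrophoresis against ROX size standards.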
# Chain of Bile acid receptor (Homo sapiens) (Q96RI1 whole entry, looked up): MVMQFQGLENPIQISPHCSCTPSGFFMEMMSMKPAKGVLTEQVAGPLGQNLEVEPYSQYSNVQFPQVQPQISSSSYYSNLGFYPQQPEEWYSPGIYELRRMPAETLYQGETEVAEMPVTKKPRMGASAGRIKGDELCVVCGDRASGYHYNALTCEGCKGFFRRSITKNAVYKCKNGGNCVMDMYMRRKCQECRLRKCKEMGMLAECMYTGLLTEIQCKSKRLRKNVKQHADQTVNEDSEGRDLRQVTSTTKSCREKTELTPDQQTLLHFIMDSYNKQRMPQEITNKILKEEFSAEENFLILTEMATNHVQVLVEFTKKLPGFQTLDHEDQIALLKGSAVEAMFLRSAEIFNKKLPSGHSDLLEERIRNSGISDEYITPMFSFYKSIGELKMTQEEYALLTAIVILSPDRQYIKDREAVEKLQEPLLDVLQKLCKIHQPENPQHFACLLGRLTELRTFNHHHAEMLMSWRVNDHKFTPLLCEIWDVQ
# Chain of Hepatocyte nuclear factor 6 (Homo sapiens) (Q9UBC0 whole entry, looked up, the tested form may be a part): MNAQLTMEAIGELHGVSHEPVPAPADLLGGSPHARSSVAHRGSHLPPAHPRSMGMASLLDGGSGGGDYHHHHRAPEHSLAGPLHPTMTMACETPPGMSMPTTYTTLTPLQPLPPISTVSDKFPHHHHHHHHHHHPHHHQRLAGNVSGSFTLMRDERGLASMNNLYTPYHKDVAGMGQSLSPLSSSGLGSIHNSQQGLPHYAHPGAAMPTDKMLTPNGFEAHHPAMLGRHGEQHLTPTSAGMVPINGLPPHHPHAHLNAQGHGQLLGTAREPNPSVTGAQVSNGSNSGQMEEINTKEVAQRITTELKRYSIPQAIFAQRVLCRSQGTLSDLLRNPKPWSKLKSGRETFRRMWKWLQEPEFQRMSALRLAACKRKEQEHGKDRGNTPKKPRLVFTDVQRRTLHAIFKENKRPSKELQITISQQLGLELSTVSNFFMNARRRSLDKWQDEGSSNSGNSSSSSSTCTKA
# Chain of Hypoxia-inducible factor 1-alpha (Homo sapiens) (Q16665 whole entry, looked up): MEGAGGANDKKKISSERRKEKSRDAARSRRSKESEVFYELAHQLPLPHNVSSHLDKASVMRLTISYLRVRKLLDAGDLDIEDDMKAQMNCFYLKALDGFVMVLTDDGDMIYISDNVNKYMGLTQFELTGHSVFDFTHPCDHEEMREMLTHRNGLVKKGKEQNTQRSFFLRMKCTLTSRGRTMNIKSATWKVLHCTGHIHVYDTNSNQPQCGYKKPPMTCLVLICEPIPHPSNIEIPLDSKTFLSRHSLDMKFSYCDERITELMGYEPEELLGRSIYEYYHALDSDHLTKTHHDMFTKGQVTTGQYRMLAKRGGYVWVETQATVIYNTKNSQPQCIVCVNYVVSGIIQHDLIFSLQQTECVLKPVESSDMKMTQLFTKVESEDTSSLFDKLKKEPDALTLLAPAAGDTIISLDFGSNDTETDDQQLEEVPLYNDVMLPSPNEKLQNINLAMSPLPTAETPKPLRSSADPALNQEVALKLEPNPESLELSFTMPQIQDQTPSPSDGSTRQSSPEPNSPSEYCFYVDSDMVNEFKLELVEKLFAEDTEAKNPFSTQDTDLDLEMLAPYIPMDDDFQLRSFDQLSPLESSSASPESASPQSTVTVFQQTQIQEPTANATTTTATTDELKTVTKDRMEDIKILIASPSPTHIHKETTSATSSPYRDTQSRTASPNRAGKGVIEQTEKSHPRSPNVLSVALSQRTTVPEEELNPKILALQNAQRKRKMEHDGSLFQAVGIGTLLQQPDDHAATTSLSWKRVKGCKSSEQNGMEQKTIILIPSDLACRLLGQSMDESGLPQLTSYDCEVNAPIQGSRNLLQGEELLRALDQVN
# Chain of Heat shock factor protein 1 (Homo sapiens) (Q00613 whole entry, looked up): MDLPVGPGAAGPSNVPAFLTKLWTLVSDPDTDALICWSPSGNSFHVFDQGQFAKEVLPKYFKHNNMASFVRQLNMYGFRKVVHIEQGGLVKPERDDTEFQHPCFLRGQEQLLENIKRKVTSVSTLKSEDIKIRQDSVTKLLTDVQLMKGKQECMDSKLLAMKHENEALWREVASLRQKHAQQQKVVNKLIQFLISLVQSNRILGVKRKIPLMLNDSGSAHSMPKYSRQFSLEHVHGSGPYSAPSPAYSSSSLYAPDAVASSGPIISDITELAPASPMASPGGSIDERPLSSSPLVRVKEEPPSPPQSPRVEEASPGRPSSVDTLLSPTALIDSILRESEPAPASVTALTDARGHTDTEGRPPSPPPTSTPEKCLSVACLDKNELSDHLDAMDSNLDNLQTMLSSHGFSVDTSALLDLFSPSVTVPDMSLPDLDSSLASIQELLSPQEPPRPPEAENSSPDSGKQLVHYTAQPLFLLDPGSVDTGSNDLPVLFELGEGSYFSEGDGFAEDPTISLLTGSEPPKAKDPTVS
Compound,outcome [1],outcome [2],outcome [3],outcome [4],outcome [5],outcome [6],outcome [7],outcome [8],outcome [9],outcome [10],AC50 [8],AC50 [10],AC50 [2],AC50 [7],AC50 [9]
CC(=O)Oc1ccc(C)cc1,inactive,inactive,inactive,inactive,inactive,inactive,inactive,inactive,,,,,,,
OC1OCCOC1O (stereo not given),,inactive,inactive,inactive,inactive,inactive,,inactive,inactive,inactive,,,,,
COCCCOCCCOC,,inactive,inactive,,inactive,inactive,inactive,inactive,inactive,inactive,,,,,
CCCCCc1ccc(Cl)cc1,,inactive,inactive,inactive,inactive,,inactive,inactive,inactive,,,,,,
Cc1cccc(N(C)C(=S)Oc2ccc3ccccc3c2)c1,,inactive,inactive,inactive,,inactive,inactive,,inactive,,1.89 µM (active),2.06 µM (active),,,
O=C1CCCCCN1SSN1CCCCCC1=O,,,inactive,,inactive,inactive,,,inactive,inactive,165 µM (active),,167 µM (active),133 µM (active),
CC(=O)Oc1ccc(C(C)=O)cc1,,inactive,inactive,,inactive,inactive,inactive,inactive,inactive,,,,,,
CCCc1ccc(OC)cc1,inactive,inactive,inactive,inactive,inactive,inactive,inactive,inactive,,,,,,,
CCOC(=O)CC,,,inactive,inactive,inactive,,,inactive,inactive,,,,,,
Cc1ccc([N+](=O)[O-])cc1S(=O)(=O)O,inactive,inactive,inactive,inactive,inactive,inactive,inactive,inactive,,,,,,,
NC(=O)N=NC(N)=O,,inactive,inactive,inactive,inactive,inactive,,inactive,inactive,inactive,,,,,
CCCCCCCCC(=O)OCC,inactive,inactive,inactive,inactive,inactive,inactive,inactive,inactive,,,,,,,
O=C(/C=C/C=C/c1ccc2c(c1)OCO2)N1CCCCC1,,,inactive,inactive,,inactive,,,,inactive,96.1 µM (active),,89.5 µM (active),159 µM (active),69.4 µM (active)
CCCCC(CC)COCC1CO1 (stereo not given),inactive,inactive,inactive,inactive,inactive,inactive,inactive,inactive,,,,,,,
C=C(C)C(=O)OCCO,,,inactive,inactive,inactive,inactive,inactive,inactive,inactive,inactive,,,,,

# Reference: PubChem BioAssay (EPA / NIEHS)
